Most compounds without a hit are left out; they make up all but 2.9% or so of the library.
HEK293 viab: cell viability loss counter-screen | HEK-293-SNCA-luc viability, GF-AFC fluorescence, 24 h | Potency, µM (doses to about 57.1 µM), hits mostly cytotoxic | actives 0.12% (n = 150,000) | AID 1671193; note: nearly all actives have a fitted effect of over 30% in size
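HEK-293-SNCA-luc cells (1500/well) plated 24 h, then exposed 24 h to a dilution series; GF-AFC added 30 min at 37C, fluorescence 405/540 nm; normalised to medium-only and DMSO wells, Hill fit.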
IP6K1 inh: inhibitors of human IP6K1; Q92551; IP6K1 kinase, ADP-Glo luminescence, 2 h; active compounds read low; AID 1645851; activity change, % (series mostly up to about 58 µM); actives 0.81% (n = 140,000); in the data active = activity change below about -25%
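ADP-Glo luminescence measures ADP made by human IP6K1 during a 2 h RT reaction with ATP/IP6 (mix at 1.3 mM/130 uM); top library doses 57.5 and 19.1 uM final.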
KDM5B inhibitor: blocks human KDM5B histone demethylase activity; actives 2.6% (n = 220,000); Potency, µM (titrated, usually from 57.7 µM), usual class: inhibitors; KDM5B demethylase, FDH-coupled NADH fluorescence (FDH is formaldehyde dehydrogenase); note: nearly all actives have a fitted effect of over 70% in size
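KDM5BΔAP (200 nM final) in 50 mM HEPES pH 7.5, 0.01% Tween-20 was preincubated 10 min at RT with compound over a concentration range. Substrate mix (H3K4me3 12.5 µM, α-KG 25 µM, Fe²⁺, ascorbate, NAD⁺, FDH) was added, and NADH fluorescence change over 30 min gave dose-response curves.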
SNCA expr inh: SNCA gene expression inhibition | Potency, µM (doses to about 57.2 µM), usual class: inhibitors | HEK-293 SNCA-luciferase knock-in, luminescence, 24 h | actives 0.17% (n = 140,000) | AID 1671194; note: nearly all actives have a fitted effect of over 45% in size
Large screens that a line does not name were inactive. Unless noted, calls come from the whole dose curve; as a rule, active = well fitted curve in the direction sought with a large enough effect; inconclusive = small, poorly fitted or top-dose-only effect, or another doubt; inactive = no such curve, though single readings can be large; an effect the other way counts as inactive or inconclusive.

O=C(C1CC1)N1CCOC[C@H](Oc2ccccc2)C1	none
Cc1ccc(-c2nnc([C@H]3CCN(C(C)C)C3)o2)cc1	KDM5B inhibitor 32µM
Cn1cc(C(=O)N2CCn3nc(C(O)CO)cc3C2)c(=O)[nH]c1=O (centres undefined)	none
CCOc1ccc(NC(=O)CC2C(=O)Nc3nc4ccccc4n32)cc1 (centres undefined)	none (no result: HEK293 viab, IP6K1 inh, SNCA expr inh)
Cn1ncc2c(C(=O)NCC3CC3)cc(-c3cccnc3)nc21	KDM5B inhibitor 100µM
C=CCNC(=O)[C@@H]1Cc2cn(Cc3cc(C)on3)c3cccc(c23)[C@H](CC(C)C)N1	HEK293 viab inconclusive, KDM5B inhibitor inconclusive, SNCA expr inh inconclusive
CCOc1ccc(CNc2cc(C)nc3nc(-c4cccc(C)c4)nn23)cc1OC	KDM5B inhibitor inconclusive
CC(CCc1ccccc1)NC(=O)c1ccc(Cn2ccn3nc4c(c3c2=O)CCCC4)cc1 (centres undefined)	KDM5B inhibitor 35µM
Cc1noc(C)c1-c1cc2c(cc(C)n2CCN(C)C)c(-c2ccnn2C)n1	KDM5B inhibitor 35µM, SNCA expr inh inconclusive
Cc1cc(C)n(Cc2ccc(C(=O)NCC3Cn4cccc4CN3Cc3ccccc3)o2)n1 (centres undefined)	KDM5B inhibitor 31.6µM
COCCNc1nc(NCc2ccccc2OC)c2cnn(C)c2n1	KDM5B inhibitor inconclusive
COc1ccc2cc(C(=O)N(C)Cc3ccccc3)[nH]c2c1	none (no result: HEK293 viab, IP6K1 inh, SNCA expr inh)
CCc1cnn2c(NCc3ccc[n+]([O-])c3)cc(N3CCCC[C@@H]3CCO)nc12	HEK293 viab inconclusive, SNCA expr inh 0.061µM (no result: IP6K1 inh, KDM5B inhibitor)
O=C(Nc1ccccc1C(=O)NC1CCCC1)c1cccc(-n2cnnn2)c1	none (no result: HEK293 viab, IP6K1 inh, SNCA expr inh)
c1cncc(CN2CCc3c(sc4ncnc(N5CCOCC5)c34)C2)c1	KDM5B inhibitor inconclusive
Fc1ccc(CN2CCCC3(CCN(c4cnccn4)C3)C2)cc1F (centres undefined)	KDM5B inhibitor 28µM
O=C([C@@H]1C[C@H](Oc2ccccc2)CN1C(=O)c1cc2ccccc2[nH]1)N1CCOCC1	KDM5B inhibitor inconclusive
COc1ccc(NC(=O)CCS(=O)(=O)c2nc(-c3cccs3)cc(C(F)(F)F)n2)cc1	HEK293 viab inconclusive, SNCA expr inh 35µM
O=C(NCc1ccccc1F)c1ccc(-c2ccc(N3CCSCC3)nc2)cc1	KDM5B inhibitor 17.8µM
Cc1noc(-c2ccn3c(CNC(=O)c4ccncc4)nnc3c2)n1	none
O=C(Nc1ccc(-c2nnc3n2CCCC3)cc1)c1ccc(F)cc1	none
CC(C)c1cccc(C(C)C)c1NC(=O)N1CCc2c(c3cc(F)ccc3n2C)C1	KDM5B inhibitor 25µM
O=C1NC2(CCCN(Cc3ccc(F)cc3)C2)COc2ccccc21 (centres undefined)	KDM5B inhibitor 25µM
Cc1cn2c(=O)cc(CN3CC[C@@](C)(O)[C@@H](O)C3)nc2s1	KDM5B inhibitor 32µM
O=C(Cc1ccccc1F)N1CC(Oc2ccc(-c3noc(-c4cccnc4)n3)cc2)C1	HEK293 viab inconclusive, KDM5B inhibitor inconclusive, SNCA expr inh inconclusive
CN(C)c1ccc(-c2nnc([C@H]3CCN(C4CCC4)C3)o2)cc1	KDM5B inhibitor 28.2µM
CCCSc1ccccc1C(=O)Nc1cccc(C)c1C	none (no result: HEK293 viab, IP6K1 inh, SNCA expr inh)
O=C(NCC1(COc2cnccn2)C[C@@H](O)[C@@H](O)C1)c1nc2ccccc2[nH]1 (some centres undefined)	KDM5B inhibitor 28µM
C/C(=N\NC(=O)c1c[nH]c2ccccc12)c1ccc(C)s1	none (no result: HEK293 viab, IP6K1 inh, SNCA expr inh)
O=C(Cc1cccc(F)c1)NC1CCN(c2cc(-c3cccs3)[nH]n2)C1 (centres undefined)	KDM5B inhibitor inconclusive
O=C(Nc1ccccc1Oc1cccnc1)C1CCCN(C/C=C/c2ccc(F)cc2)C1 (centres undefined)	none (no result: HEK293 viab, IP6K1 inh, SNCA expr inh)
Cc1cc(CNC(=O)C2(C(N)=O)CC2)c2[nH]c(-c3ccccc3)c(C)c2c1	KDM5B inhibitor 28µM, SNCA expr inh inconclusive
COc1ccc(C2(C(=O)N3CCC4(CC3)C(OC)C(=O)N4c3cccc(F)c3)CC2)cc1 (centres undefined)	none
CCC(C)Nc1ccc2nncn2n1 (centres undefined)	KDM5B inhibitor 28µM
Clc1ccccc1-c1nc(NCc2cccs2)c2ccccc2n1	none (no result: IP6K1 inh, KDM5B inhibitor)
COc1cc(OC)cc(-c2nc(C3CC(=O)N(c4ccc(C)cc4)C3)no2)c1 (centres undefined)	KDM5B inhibitor 32µM
Cc1ccc(F)c(NC(=O)c2cc3c(N4CCSCC4)nc(C)cn3n2)c1	KDM5B inhibitor 32µM
CC(=O)N1CCC(N2CCC[C@H]2c2nc(-c3ccnc(N4CCC(C(N)=O)CC4)c3)no2)CC1	KDM5B inhibitor 22µM
CCS(=O)(=O)c1ncc(Cl)c(C(=O)Nc2ccc(S(=O)(=O)N(C)c3ccccc3)cc2)n1	HEK293 viab 10µM, KDM5B inhibitor inconclusive, SNCA expr inh 2.8µM
CC1(COc2ccccc2)COc2ccc(C(=O)NCc3ccc4c(c3)OCO4)cc2N1 (centres undefined)	KDM5B inhibitor inconclusive, SNCA expr inh inconclusive
Cc1ccccc1NC(=O)N1CCc2c(c3cc(F)ccc3n2C)C1	KDM5B inhibitor 28µM
Cc1ccc(-n2nnc3c(sc4nc(C)c(C)cc43)c2=O)cc1Cl	none
O=C(c1ccccc1F)N1CCN(C(=O)c2nnn3c2COC(c2ccccc2)C3)CC1 (centres undefined)	SNCA expr inh inconclusive
CC(C)CN1CCC[C@H]1c1nc(-c2ccnc(NS(C)(=O)=O)c2)no1	KDM5B inhibitor 35.5µM, SNCA expr inh inconclusive
COCc1ccc(C(=O)N[C@@H]2COCC[C@@H]2OCc2c(C)noc2C)o1	none
COCCN1C(=O)c2cccn2CC1CNC(=O)C1CCC1 (centres undefined)	none
O=C1Nc2ccc(I)cc2C1=Cc1cc(Br)c(O)c(Br)c1	none (no result: IP6K1 inh, KDM5B inhibitor)
CCCN1CCN(S(=O)(=O)c2ccc(/C=C\c3onc(C)c3NC(=O)C3CC3)cc2)CC1	none (no result: HEK293 viab, IP6K1 inh, SNCA expr inh)
COC1CCCN(c2ncccc2-c2cc(-c3ccccc3)nc3c(C)noc23)C1 (centres undefined)	HEK293 viab inconclusive, KDM5B inhibitor 39.8µM
O=C(NCc1cccs1)c1ccc2ccccc2c1	none (no result: HEK293 viab, IP6K1 inh, SNCA expr inh)
COCCNC(=O)c1ccc2c(c1)N(C)C(CC(=O)Nc1ccc[nH]c1=O)CO2 (centres undefined)	KDM5B inhibitor 28µM
N#CC(Cc1ccccc1F)(c1ccccc1)c1ccccc1	none (no result: HEK293 viab, IP6K1 inh, SNCA expr inh)
COCC(=O)N1CC[C@H](c2nnc(-c3ccc(C)cc3)o2)C1	none
Cc1cn2nc(C(=O)NCc3ccc4c(c3)OCO4)cc2c(N2CCCC2)n1	KDM5B inhibitor 25µM
CCOC(=O)c1nn(Cc2ccc(OC)cc2)c2c1CN(C(=O)c1ccc3nc[nH]c3c1)CC2	KDM5B inhibitor 32µM
CC1(C(=O)NCCN2CCOCC2)CCCc2cnc(NCc3ccccc3)nc21 (centres undefined)	KDM5B inhibitor 35µM
Cc1noc(C)c1-c1nc(N2CCN(C)CC2)c2ccccc2n1	none (no result: IP6K1 inh, KDM5B inhibitor)
c1cc(-c2noc([C@@H]3CCCN3Cc3ncc[nH]3)n2)cc(N2CCCC2)n1	KDM5B inhibitor 39.8µM
Cc1ncccc1C(=O)N1CCC(c2nc(CCOCC3CC3)no2)C1 (centres undefined)	none (no result: KDM5B inhibitor)
CC1=C[C@@H](CNCc2ccccc2F)[C@H](C(C)C)C[C@H]1Cc1nc2c(C)cccc2[nH]1	HEK293 viab inconclusive, SNCA expr inh inconclusive

Screens (PubChem BioAssay)
